Drawing on PubChem BioAssay AID1259418 (Broad Institute, 2018), this text covers max activity for 47 compounds.

About 840 (25%) of roughly 3,400 compounds were called active. Another 11% or so got no clear call; they are omitted. Not all results are given here. Entries with a potency or affinity are not part of this list. Values without a mark were called inactive.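 Rule for the calls: active = fitted half-maximal concentration of signal decrease at or below twice the sample's top tested concentration; inconclusive = flat curve between -70 and -30 percent, or poor fit; inactive = flat within 30 percent, signal rise, or potency above limit.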

The assay can be described thus: T. gondii growth inhibition with IFN-gamma, dose response, cell-based, ME49Luc, HeLa, luciferase, 72 h (AID 1259418). The settings on record: T. gondii ME49Luc in IFN-y HeLa, stronger effect = lower value, -100% = high-dose IFN-γ control wells; at 19.5 µM unless noted.
For the compound `Cc1nc(OCC(=O)Nc2ccccc2Br)c2ccccc2n1`, the max activity is 28.1% [at 0.16 µM].
Under `Cc1ccc(C)c(-c2nc(CN3CCc4c(sc5c4CCCC5)C3c3ccccc3)c(C)o2)c1` (configuration not stated) stands 15.8%.
Consider `COc1ccccc1-c1nc(Cn2nnc(-c3nc(-c4ccc5c(c4)OCO5)no3)c2C)c(C)o1`, for which the max activity was 8.21% [at 0.35 µM].
With `O=C(Nc1ccc(-c2nc(-c3ccccc3)co2)cc1)Nc1cccc(Cl)c1` the figure was 19.9% [at 0.16 µM]; with `O=C(c1cccnc1)N1CCC2(CC1)Nc1ccc(Cl)cc1-n1cccc12`, -27.3% [at 0.16 µM].
Under `CCOc1ccc(N2CC(NC(=O)C(=O)c3c[nH]c4ccccc34)CC2=O)cc1` (configuration not stated) stands 10.2% [at 10 µM].
With `O=C(NC1CC(=O)N(c2ccc(Cl)cc2)C1)C(=O)c1c[nH]c2ccccc12` (configuration not stated) the figure was 22.9% [at 2.6 µM]; with `O=C(Nc1ccc(-c2nc(-c3ccccc3)co2)cc1)Nc1ccc(Br)cc1F`, 58.9% [at 10 µM]; with `Cc1ccc(Cn2c(=O)c3nn(C)cc3n3c(=O)n(Cc4nc(-c5ccc(C)cc5)oc4C)nc23)cc1`, 11.5% [at 2.6 µM].
Take `Cc1oc(-c2ccccc2)nc1Cn1nc2n(Cc3ccc(F)cc3)c(=O)c3nn(C)cc3n2c1=O`: the max activity is 15.8%.
In the case of `Cc1cccc(NC(=O)Nc2ccc(-c3nc(-c4ccccc4)co3)cc2)c1`, the max activity is 16.2% [at 0.16 µM].
With `CN1C(=O)c2cc(NC(=O)c3cccc(F)c3)ccc2OC[C@@H]2O[C@@H](CC(=O)NCC3CCCCC3)CC[C@@H]21` the figure was -24.1%.
With `CN1C(=O)CCc2cc(NC(=O)CC3CCCCC3)ccc21`, the max activity was 8.53%.
With `COc1ccc(-c2nc(Nc3cccc(Cl)c3)c3ccccc3n2)cc1` the figure was 22.1% [at 0.35 µM].
Regarding `CCN(CC)C(=O)C1Cn2ccnc2C2(CCN(CC(C)C)CC2)O1` (configuration not stated), the max activity was 37.9%.
Take `O=C(NCCc1csc(-c2ccccc2)n1)C1CCN(C(=O)Cc2cccs2)CC1`: the max activity was 5.42% [at 0.35 µM].
Under `Cn1nnc2c(NCCSc3c[nH]c4ccccc34)ncnc21` stands 5.75% [at 0.16 µM].
Under `O=C1CCc2cc(NC(=O)C3CC3)ccc2N1` stands -5.5% [at 5 µM].
With `CN1C(=O)CCc2cc(NC(=O)C3CCCC3)ccc21`, the max activity was 11.7%.
As to `CC(C)N1CCC(c2ccnc3c(C(=O)N4CCCN(C)CC4)ncn23)CC1`, the max activity was 39%.
Take `Cc1ccc(S(=O)(=O)N2CCC3(CC2)NCCN=C3NCc2cccc(F)c2)cc1C`: the max activity is 6.41% [at 5 µM].
With `Cc1ccc(S(=O)(=O)N2CCC3(CC2)NCCN=C3NCc2ccc(F)c(Cl)c2)c(C)c1` the figure was 14% [at 5 µM]; with `COc1ccccc1CCC(=O)N1CCC[C@@H]1C(=O)NCCc1csc(-c2ccccc2)n1`, -10.5%; with `Cc1nc(N2CCCC2)nc2c1CCN(S(=O)(=O)c1ccccc1)CC2`, 10.7% [at 10 µM].
With `Cc1ccc(S(=O)(=O)N2CCC3(CC2)NCCN=C3NCc2ccc(F)cc2)cc1C` the figure was 30.3% [at 5 µM]; with `CCC1CCCCN1S(=O)(=O)c1cc(-c2nc(C)c(C)s2)sc1C` (configuration not stated), 7.15% [at 0.68 µM].
Under `Cc1nc(CCNC(=O)[C@H]2CCCN2S(=O)(=O)c2cnn(C(F)F)c2C)cs1` stands 13.7% [at 10 µM].
Take `Cc1ccc2c(c1C)-n1cccc1C1(CCN(C(=O)c3cccnc3)CC1)N2`: the max activity is 5.96% [at 0.68 µM].
With `COc1ccccc1C#Cc1ccc([C@H]2[C@@H](CO)N3CCCCN(C(=O)C4CCC4)C[C@H]23)cc1` the figure was -7.46% [at 0.08 µM]; with `COc1ccccc1C#Cc1ccc([C@@H]2[C@H](CO)N3CCCCN(C(=O)C4CCC4)C[C@@H]23)cc1`, 14.6% [at 5 µM]; with `Cc1cccc(-c2nc(Cn3nnc(-c4nc(-c5ccc6c(c5)OCO6)no4)c3C)c(C)o2)c1`, -10.5% [at 0.16 µM].
Under `Cc1ccc(CNc2nc(-c3ccc(Cl)cc3)nc3ccccc23)o1` stands 42.3%; under `Cc1ccc(NC(=O)Nc2ccc(-c3nc(-c4cc(C)ccc4C)co3)cc2)cc1`, 5.44% [at 2.6 µM].
For the compound `COc1cccc(CNC(=O)Nc2ccc(-c3nc(-c4ccc(C)cc4C)co3)cc2)c1`, the max activity is 20.1%.
Under `COc1ccccc1CN1CCc2nc(SCc3nc(-c4ccc(C)cc4)oc3C)[nH]c(=O)c2C1` stands 34.1%.
For the compound `Clc1ccc(-c2nc(N3CCN(C4CCCCC4)CC3)c3ccccc3n2)cc1`, the max activity was 19% [at 0.16 µM].
Under `Clc1ccc(-c2nc(N3CCC(Cc4ccccc4)CC3)c3ccccc3n2)cc1` stands 11.8%; under `CC1CCN(c2nc(-c3ccc(Cl)cc3)nc3ccccc23)CC1`, 5% [at 10 µM]; under `COc1ccc(-c2nc(N3CCC(c4ccccc4)C3)c3ccccc3n2)cc1` (configuration not stated), -14.1% [at 2.6 µM].
Take `O=C(c1ccc(F)cc1)N1c2ccccc2Sc2ccc(C(F)(F)F)cc21`: the max activity was -23.5% [at 0.08 µM].
With `Cc1ccc(-c2cc(C(=O)Nc3ccc4c(c3)CCC(=O)N4)c3ccccc3n2)cc1C` the figure was 6.1% [at 1.35 µM].
With `CCc1onc(C)c1C1CCCN1Cc1cn(CC(=O)OC)c2ccc(OC)cc12` (configuration not stated) the figure was 13.3% [at 5 µM]; with `COc1ccc(-c2nc3c(s2)CN(C(=O)Nc2ccc(C)cc2Cl)CC3)cc1`, 78.4%.
Take `O=C(Nc1ccc(F)cc1)N1CC(=O)N2[C@@H](CO)[C@@H](c3ccc(C4=CCCC4)cc3)[C@@H]2C1`: the max activity is 25.4% [at 10 µM].
Under `O=C(c1cnccn1)N1CC(=O)N2[C@H](CO)[C@H](c3ccc(-c4cccc(F)c4)cc3)[C@@H]2C1` stands 25.7%; under `O=C(c1cnccn1)N1CC(=O)N2[C@H](C1)[C@@H](c1ccc(-c3cccc(F)c3)cc1)[C@@H]2CO`, 6.32%; under `CCOc1ccccc1-c1noc(-c2nnn(Cc3nc(-c4ccc(OC)cc4)oc3C)c2C)n1`, 9.41% [at 1.35 µM].
